# High-throughput results (PubChem)
# uPA surface inh = cell surface uPA generation inhibition; cell surface uPA generation assay, qHTS; Potency, µM (doses to about 38.3 µM), for the others: at the top dose activity change, negative = inhibition, hits mostly inhibitors; 330,000 tested, 0.31% active; AID 540303; active = well fitted inhibition curve with a large enough effect; inconclusive = small, poorly fitted or top-dose-only effect; inactive = no such curve, though single readings can be large or run the other way; tested in mouse RAW 264.7 cells; note: potency is the fitted concentration of half-maximal effect; % is set by controls: 0 for no effect and ±100 for the full control effect; nearly all actives have a fitted effect of over 55% in size
# ATXN viability = cell viability loss in ATXN counter-screen. Potency, µM (titrated, usually from 56.7 µM), usual class: cytotoxic. S2 cells (HEK-293 line with an ATXN2-luciferase reporter) viability, CellTiter-Fluor protease fluorescence, 24 h. 400,000 tested, 0.49% active; note: potency is the fitted concentration of half-maximal effect; nearly all actives have a fitted effect of over 40% in size
# ATXN2 expr inh = inhibitors of ATXN2 expression. HEK-293 ATXN2-luciferase reporter, luminescence, 24 h. Potency, µM (series often up to 57 µM), without a hit: at the highest dose activity change, negative = inhibition, usual class: inhibitors. 360,000 tested, 0.72% active. AID 1745845; note: potency is the fitted concentration of half-maximal effect; % is set by controls: 0 for no effect and ±100 for the full control effect; nearly all actives have a fitted effect of over 55% in size
#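 qHTS (up to 57 uM final) was run with 24 h compound exposure of reporter cells at 37 °C. Each well was multiplexed: SteadyGlo luminescence measured ATXN2-luciferase expression after a fluorogenic Gly-Phe-AFC viability readout (25 uM final).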
# TGFb SMAD3 inh = inhibitors of TGF-b signaling; HepG2 CAGA-GFP TGF-b/SMAD3 reporter, GFP fluorescence, 18 h; TGF-beta stimulated, 500 pg/mL final; Potency, µM (titrated, usually from 46.1 µM), for the others: at the top dose activity, negative = inhibition, usual class: inhibitors; 410,000 tested, 1.2% active; AID 588855; note: potency is the fitted concentration of half-maximal effect; % is set by controls: 0 for no effect and ±100 for the full control effect; nearly all actives have a fitted effect of over 65% in size
#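 HEPG2 CAGA-GFP, 1000 cells/well; 2 h settle, 37 C; cpd via pin tool; TGF-b 500 pg/mL final; 18 h, 37 C; GFP imaging ex488/em500-530; %Activity normalised to -TGF-b and +DMSO controls; CRC fit, curve class.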
# Giardia killer = kills Giardia lamblia; Giardia lamblia trophozoite viability; activity change, % at 7.66 µM, hits read low; AID 540267; 340,000 tested, 0.15% active; in the data active = activity change below about -80%; inconclusive = between about -30% and that limit;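 note: parasites exposed to compound for two days anaerobically before the ATP read; % is set by controls: 0 for no effect and ±100 for the full control effect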
#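 Luminescent ATP signal served as the viability read-out, measured 15-30 min after adding ATP detection reagent to trophozoites that had been incubated with compounds for 48 hrs at 37 deg C anaerobically at 100 cells/well.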
# HepG2 viability = kills HepG2 cells in TGF-b inhibitor counter-screen. HepG2 CAGA-GFP viability, ATP luminescence, 18 h. Potency, µM (series often up to 46.1 µM), for the others: at the top dose activity change, negative = cytotoxicity, most hits filed as cytotoxic. 410,000 tested, 0.76% active. AID 588856; note: potency is the fitted concentration of half-maximal effect
#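 HepG2 CAGA-GFP cells (1000/well, DMEM with 1% FBS) received compound, then TGF-beta at 500 pg/mL final, and were incubated 18 hours at 37 degrees C. Viability was read by CellTiter-Glo luminescence. Media-only wells were set as complete cell-killing and DMSO as no toxicity.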
# * = called active by the depositor; i = inactive; ? = inconclusive; / = no result given; ! = a repeat was not active; [ ] = another dose, or the depositor's remark. A selection: hits, their analogues and other compounds. The true share with any hit is near 2.6%. Unless noted, calls come from the whole dose curve; as a rule, active = well fitted curve in the direction sought with a large enough effect; inconclusive = small, poorly fitted or top-dose-only effect, or another doubt; inactive = no such curve, though single readings can be large; an effect the other way counts as inactive or inconclusive.
SMILES,uPA surface inh,ATXN viability,ATXN2 expr inh,TGFb SMAD3 inh,Giardia killer,HepG2 viability
CCN(CC)C(=O)[C@H]1C[C@H](CC(=O)NCc2ccc(OC)c(OC)c2)C(=O)N2CCc3c([nH]c4cc(-c5ccco5)ccc34)[C@]12C,-13%,?,?,13µM*,5,-57%
O=C(N[C@@H]1c2ccccc2C2(CCN(Cc3c(O)ccc4ccccc34)CC2)[C@H]1O)c1ccccc1,/,i,/,/,/,/
COC(=O)c1ccc(NC(=O)CSCc2ccccc2)cc1,2%,i,43%,6%,-5,-9%
COc1ccc2oc(C(=O)OCC(=O)NCCc3ccccc3)c(C)c2c1,2%,i,0%,5%,3,9%
C=CCC[C@H](Cc1ccc(F)cc1)C(=O)OC[C@H](Cc1c[nH]c2ccccc12)NC(=O)[C@@H](CC=C)CC(=O)N[C@@H](CO)Cc1ccccc1,-20%,18µM*,16µM*,?,8,13µM*
C[C@@H]1C[C@@H]2OC(=O)[C@]3(C)[C@H]2[C@@H](OC3(C)O)[C@]2(C)C(=O)C=C[C@H]12 (stereo not given in full),?,i,-20%,-5%,-3,-54%
NC(Cc1ccc(F)cc1)c1csc(Nc2cc(NCc3ccco3)ncn2)n1 (stereo not given),/,?,18µM*,?,/,-48%
Cc1nc2cc(NC(=O)[C@@H]3C[C@@H](Sc4ccccn4)CN3Cc3ccccc3)ccc2s1,/,i,/,/,/,/
COc1cc(Cl)c(C)cc1N1C(=O)[C@@H]2C[C@H]1CN2Cc1ccccn1,/,i,/,/,/,/
COc1ccc(-n2c(NNC(C)=O)nc3sc4c(c3c2=O)CCCC4)cc1,7.9µM*,i,/,-9%,-8,-32%
COC(=O)CCC(=O)NC(=S)Nc1sc(C)c(C)c1C(N)=O,-9%,?,-4%,11µM*,-22,-36%
CCOC(=O)N1CCN(Cc2ccc3c(c2)CN(C(=O)c2sc(C)nc2C)CCO3)CC1,/,i,/,/,/,/
Cc1cccc(N2CCN(C(=O)C3CCN(S(=O)(=O)Cc4ccccc4)CC3)CC2)c1C,/,i,10%,?,/,18µM*
CC(C)(C)c1ccc(C(=O)C[n+]2cc(Br)cc(Br)c2)cc1,/,/,/,5%,/,-5%
O=C(c1ccc(Br)cc1)C(CN1CCOCC1)c1ccccc1 (stereo not given),-15%,/,27µM*,11µM*,9,-95%
CC(NC(=S)NCc1ccc(F)cc1)C12CC3CC(CC(C3)C1)C2 (stereo not given),-4%,i,14µM*,?,-18,-11%
CC(CN1CCN(CC(C)C(=O)c2ccccc2)CC1)C(=O)c1ccccc1 (stereo not given),0%,i,3%,3%,6,-28%
Cc1cc([N+](=O)[O-])ccc1NC(=O)c1ccco1,-2%,i,-16%[11.3 µM],4%,-24,6%
CC(=O)c1ccc(-c2cccc(C3C4C=CCCC4(C)C(=O)N3Cc3ccccc3)c2)cc1 (stereo not given),/,/,/,18µM*,-29,-19%
CCCCC/C=C\CCC(=O)N[C@H]1[C@H](Oc2c3cc4cc2Oc2ccc(cc2Cl)[C@@H](O[C@@H]2O[C@H](CO)[C@@H](O)[C@H](O)[C@H]2NC(C)=O)[C@@H]2NC(=O)[C@H](NC(=O)[C@@H]4NC(=O)[C@H]4NC(=O)[C@@H](Cc5ccc(c(Cl)c5)O3)NC(=O)[C@H](N)c3ccc(O)c(c3)Oc3cc(O)cc4c3)c3ccc(O)c(c3)-c3c(O[C@H]4O[C@H](CO)[C@@H](O)[C@H](O)[C@@H]4O)cc(O)cc3[C@@H](C(=O)O)NC2=O)O[C@H](CO)[C@@H](O)[C@@H]1O,/,i,/,/,/,/
Cc1c(Cl)ccc2sc(N3CCN(C(=O)CS(=O)(=O)c4ccccc4)CC3)nc12,/,?,20µM*,10µM*,/,-43%
CCCCN(C=O)c1c(CC)nc2c(OCC3CCCCC3)cccn12,/,?,?,13µM*,/,-39%
O=C(O)c1ccccc1C(=O)Nc1ccccc1,/,i,3%,-23%,-14,-5%
O=C(Nc1ccncc1)C1CCN(S(=O)(=O)c2ccc(Cl)c(C(F)(F)F)c2)CC1,11µM*,i,-17%,-28%,27,-22%
O=C(CCl)N1N=C(c2ccco2)CC1c1cccs1 (stereo not given),-13%,/,?,?,-2,-86%
SMILES,uPA surface inh,ATXN viability,ATXN2 expr inh,TGFb SMAD3 inh,Giardia killer,HepG2 viability
CCS(=O)(=O)c1ncc(Cl)c(C(=O)Nc2ccccc2)n1,/,14µM*,11µM*,10µM*,/,18µM*
CCCNCC1C(Oc2ccc(Cl)cc2Cl)C(=O)N1c1cccc(C)c1C (stereo not given),?,?,/,?,-5,-104%
COC(=O)C1=C(C)N(Cc2ccccc2)C(=NCc2ccccc2)N[C@H]1c1cccc(F)c1,?,/,?,?,-27,-112%
COC(=O)[C@H](C)NC(=O)N1CCC(Cc2ccccc2)CC1,0%,i,-4%,7%,-10,6%
O=C(CNC(=O)c1n[nH]c2ccccc12)Nc1ccc(F)c(F)c1F,11%,i,1%,10%,-2,6%
O=c1nc(N/N=C/c2ccccn2)cn[nH]1,-14%,i,6.3µM*,6%,31,-13%
CC1(C)Cc2nc3sc4c(SCC(=O)O)ncnc4c3cc2CO1,2.2µM*,i,/,-19%,?,-12%
Cc1ccc(SC(=O)c2c(C)noc2-c2cc(C)on2)cc1,-8%,i,3%,18µM*,-4,-61%
Nc1ccc(/C=C/c2nccc3ccccc23)cc1,/,/,/,-13%,/,-47%
O=C(CSc1nnc(NC(=O)c2cccc(F)c2)s1)NCC1CCCO1 (stereo not given),?,i,11%,1%,-12,-1%
Cn1c(=O)c2c([nH]c(=S)n2Cc2ccc(Cl)cc2)n(C)c1=O,1%,i,-7%,4%,-11,-14%
COc1cc2c(cc1OC)C(c1ccccc1)N(C(=O)CCl)CC2 (stereo not given),-6%,/,28µM*,-20%,-3,0%
CCN(CC)C(=O)c1cc2cc(Br)ccc2oc1=O,4%,?,-3%,-12%,-7,7.1µM*
CCCCCCCCCCCCCCCCn1cc[n+](CC(C)=O)c1,?,30µM*,?,20µM*,4,-104%
Cn1c([N+](=O)[O-])cnc1COC(N)=O,14%,?,5%,0%,-90*,3%
Cc1ncc([N+](=O)[O-])n1CCOC(=O)NC(NCc1cccnc1)C(Cl)(Cl)Cl (stereo not given),10%,i,-1%,0%,-92*,0%
Cc1c(C(=O)Nc2ccc(S(=O)(=O)N(C)C3CCN(C)CC3)cc2)oc2c(Cl)cccc12,-13%,/,25µM*,?,18,-111%
N#CNC(=Nc1cccc(F)c1)SCc1ccccc1F,13µM*,?,/,?,-21,11µM*
CC1CCCCN1C(=S)NC(=O)c1cc(Br)ccc1Cl (stereo not given),-20%,i,-29%,?,3,-25%
CC(=O)N(C)c1ccc(OCC(O)Cn2c3ccc(Cl)cc3c3cc(Cl)ccc32)cc1 (stereo not given),-6%,?,?,?,4,14µM*
C=CCn1c(=O)n([C@@H]2O[C@H](CO)[C@@H](O)[C@H]2O)c2nc(N)[nH]c(=O)c21,/,i,-3%,/,/,/
O=C(COc1ccc(F)cc1)Nc1ccccc1C(=O)OCc1cc(=O)n2ccsc2n1,/,i,14%,-1%,/,2%
